Reference: PubChem BioAssay (NCATS)
Records with an inconclusive call do not appear. The source made the active and inactive calls. Calls follow the shape of the dose curve; as a rule, active = well fitted inhibition curve with a large enough effect; inconclusive = small, poorly fitted or top-dose-only effect; inactive = flat fitted curve, though single readings scatter.

Key:
Assay in all cases: qHTS profiling for inhibitors of Plasmodium falciparum proliferation (AID 504749); also: nearly all actives have a fitted effect of over 60% in size
Settings in all cases: P. falciparum in erythrocytes, SYBR Green DNA, 72 h; series mostly up to 28.7 µM
CP335 = test system: CP335
Method in brief: (§1)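 Quantitative HTS: compounds pinned into medium, infected erythrocytes added (0.3% parasitemia, 2.5% hematocrit), 72 h culture at 37 C under 5% CO2. Saponin/Triton lysis with SYBR Green I, overnight RT, then fluorescence read.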

DFO2036 = test system: DFO2036
Method in brief: as §1

DIV14 = test system: DIV14
Method in brief: as §1

DIV17 = test system: DIV17
Method in brief: as §1

DIV30 = test system: DIV30
Method in brief: as §1

Dd2 = test system: Dd2
Method in brief: as §1

ECU = test system: ECU
Method in brief: as §1

FAB9 = test system: FAB9
Method in brief: as §1

GB4 = test system: GB4
Method in brief: as §1

HB3 = test system: HB3
Method in brief: as §1

ICS = test system: ICS
Method in brief: as §1

JCK = test system: JCK
Method in brief: as §1

N140 = test system: N140
Method in brief: as §1

P93_24 = test system: P93_24
Method in brief: as §1

P94_40 = test system: P94_40
Method in brief: as §1

PAD = test system: PAD
Method in brief: as §1

PC15 = test system: PC15
Method in brief: as §1

PC26 = test system: PC26
Method in brief: as §1

PC49 = test system: PC49
Method in brief: as §1

SC27B = test system: SC27B
Method in brief: as §1

Measured: Potency

Cc1c(C)c2c(c(C)c1OC(=O)c1cccnc1)CC[C@@](C)(CCC[C@H](C)CCC[C@H](C)CCCC(C)C)O2
inactive: all assays above

Nc1ccncc1N
inactive: all assays above

CC(=O)Nc1ccc(C(=O)O)cc1
inactive: all assays above

CCCCCCCC(=O)OCC(COC(=O)CCCCCCC)OC(=O)CCCCCCC
inactive: all assays above

CCN(CC)S(=O)(=O)c1ccc(C(=O)O)cc1
inactive: all assays above

O=C(O)CNC(=O)c1ccccc1I
inactive: all assays above

C=CCSCC1Nc2cc(Cl)c(S(N)(=O)=O)cc2S(=O)(=O)N1 (stereo not given)
inactive: all assays above

OCc1ccc(Cl)cc1Cl
inactive: all assays above

Cc1cccc(Nc2ccccc2C(=O)O)c1C
inactive: all assays above

C[N+](C)(C)CC[N+]1(C)Cc2c(Cl)c(Cl)c(Cl)c(Cl)c2C1
inactive: all assays above

COc1ccc(O)cc1
inactive: all assays above

O=C(O)Cc1cn(-c2ccccc2)nc1-c1ccc(Cl)cc1
inactive: all assays above

CC(C)=CCC/C(C)=C/CO
inactive: all assays above

Cc1ccc(C(C)C)c(O)c1
inactive: all assays above
